Source: PubChem BioAssay (NCATS)
Records with an inconclusive call do not appear. Values without a mark were called inactive. The call rests on the fitted dose curve; in most records, active means well fitted inhibition curve with a large enough effect; inconclusive means small, poorly fitted or top-dose-only effect; inactive means flat fitted curve, though single readings scatter. *1 amine or outer side, *2 acyl side, *3 side chain or, on linkers, in order; H or OH if unused. Where a SMILES comes first, the peptide text is derived from it. Bridges are numbered along the chain shown (N, C = ends). [ ]: non-standard residue; d: D form. The star is where a group is joined. pTerphenylCO(4''-OnC5H11) = CCCCCOc1ccc(-c2ccc(-c3ccc(C(=O)*)cc3)cc2)cc1; Orn(4R-OH,5R-OH) = O=C([C@H](C[C@@H](O)[C@@H](O)N[*:3])N[*:1])[*:2]; hTyr(3S-OH,4S-OH) = N[C@H](C(=O)O)[C@H](O)[C@@H](O)c1ccc(O)cc1; Pro(3S-OH,4S-Me) = C[C@H]1CN[C@H](C(=O)O)[C@H]1O; Hyp = O=C(O)[C@@H]1C[C@@H](O)CN1
On the % scale 0 is the no-effect control and ±100 the full control effect.

The compounds below were run on HaCat (assay: Cytotoxic Profiling of Annotated Libraries Using Quantitative High-Throughput Screening (AID 1296008; further: nearly all actives have a fitted effect of over 60% in size)). Conditions: Five cell lines viability, CellTiter-Glo ATP luminescence, 48-72 h; max response: stronger effect = lower value.
In short: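 Cytotoxicity was measured as CellTiter-Glo ATP luminescence, read after 10 min at room temperature. Compound treatment of the cells lasted 48 or 72 hr at 37 degrees Celsius in a qHTS format.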
Compound `C=CC(C)(O)CC[C@@H]1[C@@]2(C)CCCC(C)(C)C2CC[C@@]1(C)O` (stereo not given in full) has a max response of -28.7%. With `COc1c2c(c(C)c3c1C(=O)OC3)O[C@@]1(C)C[C@@H](OC(C)=O)[C@]34O[C@](OC)(CC[C@]3(C)[C@H]1C2)OC4(C)C` the max response was -9.22%. `Cc1cccc(-c2[nH]ncc2-c2ccc(F)c(-c3cnn(CCO)c3)c2)n1` was tested, and the max response was 3.16%. `CC1OC(OC2C(O)COC(O[C@@H]3[C@@H](O)[C@@H](O)[C@H](OC4C(OC(=O)[C@]56CCC(C)(C)CC5C5=CCC7[C@@]8(C)C[C@H](O)[C@H](OC9OC(CO)C(O)C(O)C9O)[C@@](C)(CO)C8[C@H](O)C[C@@]7(C)[C@]5(C)CC6)OCC(O)C4O)O[C@H]3C)C2O)C(O)C(O)C1O` (stereo not given in full) was tested, and the max response was 0.653%. With `Cc1cc(F)ccc1-c1nc(NCCN=C(N)NC#N)nc2c1ccc(=O)n2-c1c(F)cccc1F` the max response was 4.96%. `CCOc1ccc(-n2c([C@@H](C)N(Cc3cccnc3)C(=O)Cc3ccc(OC(F)(F)F)cc3)nc3ncccc3c2=O)cc1` was tested, and the max response was -4.53%. `O=C(C(Cc1cccc(C(F)(F)F)c1)NS(=O)(=O)c1cc(F)c2c(c1)CCNC2)N1CCCC1` (stereo not given) was tested, and the max response was -1.4%. `COc1ccc(N2CCN(C(=O)c3cc4c(s3)-c3ccccc3S(=O)(=O)C4)CC2)cc1` gave a max response of 2.45%. For `CC(=O)O[C@H]1C[C@@](O)(C(C)C)[C@@H]2[C@@H](OC(=O)c3ccc(O)cc3)CC(C)=CC[C@@]12C`, the max response was -1.16%. Work on `CC(C)C[C@H](CO)Nc1nc(S[C@@H](C)c2ccccc2)nc2nc(N)sc12` yielded a max response of -4.79%. In the case of `CCCCCOc1ccc(-c2ccc(-c3ccc(C(=O)N[C@H]4C[C@@H](O)[C@@H](O)NC(=O)[C@@H]5[C@@H](O)[C@@H](C)CN5C(=O)[C@H]([C@@H](C)O)NC(=O)[C@H]([C@H](O)[C@@H](O)c5ccc(O)cc5)NC(=O)[C@@H]5C[C@@H](O)CN5C(=O)[C@H]([C@@H](C)O)NC4=O)cc3)cc2)cc1` ({pTerphenylCO(4''-OnC5H11)}-[Orn(4R-OH,5R-OH)]T[Hyp][hTyr(3S-OH,4S-OH)]T[Pro(3S-OH,4S-Me)]; lactam 1-C), the max response is reported as 3.64%. Compound `COc1cc(C(C)=O)c(OC)c2c1OC(C)(C)C=C2` has a max response of -6.75%. Work on `O=C(Nc1ccccc1C(=O)NC1CCCCNC1=O)c1cc2ccccc2s1` (stereo not given) yielded a max response of 4.7%. In the case of `CCC[C@@]1(CCc2ccccc2)CC(O)=C([C@H](CC)c2cccc(NS(=O)(=O)c3ccc(C(F)(F)F)cn3)c2)C(=O)O1`, the max response is reported as 2.03%. For `CC(C)(Cc1ccccc1)NCC(O)c1ccc(O)c(NS(C)(=O)=O)c1` (stereo not given), the max response was 2.45%.
